Among the data in PubChem BioAssay (NCI) are growth values, retold here.

“And” between values parts separate entries of the source, which are not always exact repeats. Equal values may be shown once. About 83,000 compounds went through this panel and 20% of them were active in at least one assay; those are over-represented in the sample as a whole.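 Cell lines were cultured in 96-well plates, exposed to a single compound concentration, and assessed for percent growth 48 hours later.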 The source made the active and inactive calls. How the source made its calls: active means growth percent below 10; inactive means the rest.

Among the test systems are NCI-H23 lung; NCI-H226 lung; NCI-H322M lung; HOP-62 NSCLC; NCI-H522 lung; A549/ATCC NSCLC; 786-0 renal; HOP-92 NSCLC.
Experiment in all cases: NCI-60 one-dose screen, 48 h (100 = growth as untreated, 0 = no growth, -100 = all killed)
For another test, the system named is NCI-H460 lung. The settings on record: 10 µM.
The subject of the next test is COLO 205 colon. The settings on record: 10 µM.

Take `CC[C@@]1(OC(=O)CN(C)C)C(=O)OCc2c1cc1n(c2=O)Cc2cc3c(N)cccc3nc2-1`: the growth in the test with NCI-H23 lung (10 µM) is -26.7% (active); in the test with NCI-H226 lung (10 µM) it was -13.4% (active); with NCI-H322M lung (10 µM), -18.6% (active); in the test on HOP-62 NSCLC (10 µM), -5.79% (active); in the test on NCI-H460 lung it was -5.75% (active); with NCI-H522 lung (10 µM), -26% (active). Also, the values for the growth with A549/ATCC NSCLC (10 µM) and in the test on 786-0 renal (10 µM) were 4.76% (active) and 0.893% (active), respectively.

For the molecule `CCC(C)(c1ccc(O)c(C)c1)c1ccc(O)c(C)c1`, the growth in the test with NCI-H23 lung (10 µM) is 91.9% (inactive); in the test on NCI-H226 lung (10 µM), 101% (inactive); in the test with NCI-H322M lung (10 µM), 318% (inactive); in the test with HOP-62 NSCLC (10 µM), 84.5% (inactive); with HOP-92 NSCLC (10 µM), 82.4% (inactive); in the test with NCI-H522 lung (10 µM), 75.9% (inactive). The figures for the growth in the test with A549/ATCC NSCLC (10 µM) and with 786-0 renal (10 µM) were 83.4% (inactive) and 63.5% (inactive), respectively.

Regarding `Cc1cc(N=C2C=CC(=[N+](C)C)C=C2)c(N)cc1N`, the growth in the test with NCI-H23 lung (10 µM) is 78.2% (inactive); in the test with NCI-H226 lung (10 µM), 97.9% (inactive); in the test on NCI-H322M lung (10 µM), 93.7% (inactive); with HOP-62 NSCLC (10 µM), 101% (inactive); in the test with HOP-92 NSCLC (10 µM) it was 97.3% (inactive); in the test on NCI-H522 lung (10 µM), 77.7% (inactive). The growth in the test with A549/ATCC NSCLC (10 µM) was 84.6% (inactive); in the test with 786-0 renal (10 µM) it was 96% (inactive).

For the molecule `N#C/C(=C/N1C(=O)/C(=C/c2ccc([N+](=O)[O-])cc2)SC1=S)c1nc2ccccc2s1`, the growth in the test with NCI-H23 lung (10 µM) was 89.1% (inactive); in the test with NCI-H226 lung (10 µM) it was 63.8% (inactive); in the test on NCI-H322M lung (10 µM) it was 88.1% (inactive); with HOP-62 NSCLC (10 µM) it was 82.4% (inactive); in the test on NCI-H460 lung, 90.3% (inactive); with HOP-92 NSCLC (10 µM), 66.8% (inactive). Besides, the growth was 78.7% (inactive) in the test on NCI-H522 lung (10 µM), 91.4% (inactive) in the test with A549/ATCC NSCLC (10 µM) and 94.8% (inactive) in the test on 786-0 renal (10 µM).

On to `C=C1N(C)c2ccc(Cl)cc2C1(C)C`, for which the growth in the test on NCI-H23 lung (10 µM) is 52% (inactive); in the test on NCI-H226 lung (10 µM) it was 67.6% (inactive); in the test on NCI-H322M lung (10 µM), 84.2% (inactive); in the test with HOP-62 NSCLC (10 µM), 63.6% (inactive); in the test with HOP-92 NSCLC (10 µM), 48.1% (inactive); in the test on NCI-H522 lung (10 µM) it was 23.7% (inactive). Moreover, the growth in the test with A549/ATCC NSCLC (10 µM) is 44.4% (inactive); in the test on 786-0 renal (10 µM) it was 75.8% (inactive).

For `CC(=O)O[C@H]1C(=O)[C@@]2(C)[C@H]([C@H](OC(=O)c3ccccc3)[C@]3(O)C[C@H](OC(=O)[C@H](O)[C@@H](NC(=O)c4ccccc4)c4ccccc4)C(C)=C1C3(C)C)[C@]1(OC(C)=O)CO[C@@H]1C[C@@H]2O`, the growth in the test with NCI-H23 lung (0.01 µM) was 24.1% (inactive); with NCI-H23 lung (2.5 µM), 23.2% (inactive); in the test on NCI-H23 lung (5 µM), 30.5% (inactive); in the test with NCI-H23 lung (10 µM), 40.3% (inactive) and 34.8% (inactive); with NCI-H226 lung (0.01 µM) it was 67.6% (inactive); in the test on NCI-H226 lung (2.5 µM), 27.4% (inactive). Besides, the growth in the test with NCI-H226 lung (5 µM) was 32.1% (inactive); in the test on NCI-H226 lung (10 µM), 77.4% (inactive) and 31% (inactive); in the test on NCI-H322M lung (0.01 µM), 53.8% (inactive); with NCI-H322M lung (2.5 µM) it was 30.7% (inactive); in the test on NCI-H322M lung (5 µM), 30.1% (inactive); with NCI-H322M lung (10 µM) it was 21.2% (inactive) and 30.1% (inactive). Moreover, the growth with HOP-62 NSCLC (0.01 µM) is 48.2% (inactive); with HOP-62 NSCLC (2.5 µM) it was 12.5% (inactive); with HOP-62 NSCLC (5 µM), 15.4% (inactive); in the test on HOP-62 NSCLC (10 µM), 30.7% (inactive) and 6.92% (active); in the test on HOP-92 NSCLC (0.01 µM) it was 53.2% (inactive); in the test on HOP-92 NSCLC (2.5 µM), 32.9% (inactive). The growth in the test on HOP-92 NSCLC (5 µM) is 42.7% (inactive); in the test on HOP-92 NSCLC (10 µM), 37.4% (inactive); with NCI-H522 lung (0.01 µM) it was 22.1% (inactive); with NCI-H522 lung (2.5 µM) it was -12.4% (active); with NCI-H522 lung (5 µM) it was 1.57% (active); with NCI-H522 lung (10 µM) it was -16.2% (active) and 11.8% (inactive). For the same molecule, the growth was 31.4% (inactive) in the test with A549/ATCC NSCLC (0.01 µM); 18.5% (inactive) in the test with A549/ATCC NSCLC (2.5 µM); 21.2% (inactive) with A549/ATCC NSCLC (5 µM); 47.3% (inactive) and 29.9% (inactive) with A549/ATCC NSCLC (10 µM); 51.7% (inactive) in the test on 786-0 renal (0.01 µM); 17.7% (inactive) with 786-0 renal (2.5 µM). For the same molecule, the growth was 31% (inactive) in the test on 786-0 renal (5 µM); 42.2% (inactive) and 42.3% (inactive) with 786-0 renal (10 µM).

Consider `O=c1[nH]cc(/C=N\Nc2ccccc2)c(=O)[nH]1`, for which the growth is 89.9% (inactive) in the test on NCI-H23 lung (10 µM); 87.7% (inactive) in the test with NCI-H226 lung (10 µM); 58.1% (inactive) in the test on NCI-H322M lung (10 µM); 62.7% (inactive) with HOP-62 NSCLC (10 µM); 96.7% (inactive) in the test with HOP-92 NSCLC (10 µM); 19.7% (inactive) in the test with NCI-H522 lung (10 µM). For the same molecule, the growth in the test on A549/ATCC NSCLC (10 µM) is 29.4% (inactive); in the test with 786-0 renal (10 µM) it was 79.6% (inactive).

In the case of `COc1ccc(N)c2c1C(=O)c1ccccc1C2=O`, the growth in the test on NCI-H23 lung (10 µM) is 99.6% (inactive); with NCI-H226 lung (10 µM), 93.5% (inactive); in the test on NCI-H322M lung (10 µM), 91.1% (inactive); in the test with HOP-62 NSCLC (10 µM), 111% (inactive); in the test on NCI-H460 lung, 98.1% (inactive); with HOP-92 NSCLC (10 µM) it was 84.1% (inactive). The growth in the test on NCI-H522 lung (10 µM) was 88.6% (inactive); in the test on A549/ATCC NSCLC (10 µM), 96.7% (inactive); in the test on 786-0 renal (10 µM), 112% (inactive).

For `CCC(=O)Oc1ccc(/C=N/NC(N)=S)nc1`, the growth is 26.7% (inactive) in the test on NCI-H23 lung (10 µM); 79.1% (inactive) in the test on NCI-H226 lung (10 µM); 46% (inactive) in the test with NCI-H322M lung (10 µM); 36.4% (inactive) with HOP-62 NSCLC (10 µM); 68.5% (inactive) in the test with HOP-92 NSCLC (10 µM); 39.4% (inactive) in the test with NCI-H522 lung (10 µM). In addition, the growth with A549/ATCC NSCLC (10 µM) is 98.8% (inactive); with 786-0 renal (10 µM), 23.6% (inactive).

For `COc1ccc(C(C#N)=C2C=CC(=NO)C=C2)cc1`, the growth with COLO 205 colon was 127% (inactive).

Take `CN(C)c1ccc(/C=C/c2ccnc3ccccc23)cc1N`: the growth in the test on COLO 205 colon is 62.9% (inactive).
